Reference: the supplement of paper PMC6609913
Counter-ions that a name gives are not always drawn. ± gives the standard deviation of the averaged measurements. Over roughly 1,300 compounds, “normalised cell viability” has its median near 1; the lowest 2% begin near 0.15. For the sample, the lowest values were picked, then their nearest neighbours and some compounds at random.

Test system: V-C8 + BRCA2 (BRCA2-proficient hamster cells)
Experiment: normalised cell viability (fraction of plate median); higher = more viable cells (less toxic)
Conditions: 5 µM
How it was run: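 In two screens, library drugs at 5 μM were given for 3 days (screen 1) or 6 days (screen 2) to hamster V-C8 cells without BRCA2 and V-C8 cells with BRCA2 restored, seeded 24 h earlier in 96-well plates. A resazurin assay gave the cell viability readout, expressed as modified robust per cent of sample against the plate median, with triplicate wells averaged.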

Compound | normalised cell viability (treatment time: 3 days) | normalised cell viability (treatment time: 6 days)
Cc1onc(-c2c(F)cccc2Cl)c1C(=O)N[C@@H]1C(=O)N2[C@@H]1SC(C)(C)[C@@H]2C(=O)O [Flucloxacillin sodium] | 1.02 ± 0.065 | 0.984 ± 0.016
CCC1(c2ccccc2)C(=O)NCNC1=O [Primidone] | 0.947 ± 0.13 | 0.951 ± 0.1
OCCN1CCN(CCCN2c3ccccc3Sc3ccc(C(F)(F)F)cc32)CC1 [Fluphenazine dihydrochloride] | 0.825 ± 0.062 | 0.662 ± 0.096
CNC(=C[N+](=O)[O-])NCCSCc1csc(CN(C)C)n1 [Nizatidine] | 1 ± 0.012 | 1.05 ± 0.042
COc1cccc2c1C(=O)c1c(O)c3c(c(O)c1C2=O)C[C@@](O)(C(=O)CO)C[C@@H]3O[C@H]1C[C@H](N)[C@H](O)[C@H](C)O1 [Doxorubicin hydrochloride] | 0.12 ± 0.0088 | 0.122 ± 0.0099
O=S(=O)(O)CCS [Mesna] | 1.06 ± 0.07 | 1.02 ± 0.024
O=C1CC2(CCCC2)CC(=O)N1CCCCN1CCN(c2ncccn2)CC1 [Buspirone hydrochloride] | 0.997 ± 0.038 | 1.083 ± 0.0083
O=C(O[C@@H]1C[C@@H]2C[C@H]3C[C@H](C1)N2CC3=O)c1c[nH]c2ccccc12 [Dolasetron mesilate] | 1.06 ± 0.19 | 1.02 ± 0.03
CCCC(=O)Nc1ccc(OCC(O)CNC(C)C)c(C(C)=O)c1 (centres undefined) [Acebutolol hydrochloride] | 0.99 ± 0.034 | 1.04 ± 0.012
COc1cccc2c1C(=O)c1c(O)c3c(c(O)c1C2=O)C[C@@](O)(C(=O)CO)C[C@@H]3O[C@H]1C[C@H](N)[C@@H](O)[C@H](C)O1 [Epirubicin hydrochloride] | 0.136 ± 0.0036 | 0.153 ± 0.024
N#Cc1ccc(C2CCCc3cncn32)cc1 (centres undefined) [Fadrozole hydrochloride] | 0.955 ± 0.11 | 0.949 ± 0.078
c1ccc(-c2ccc(C(c3ccccc3)n3ccnc3)cc2)cc1 (centres undefined) [Bifonazole] | 0.951 ± 0.042 | 0.914 ± 0.066
COc1cccc2c1C(=O)c1c(O)c3c(c(O)c1C2=O)C[C@@](O)(C(C)=O)C[C@@H]3O[C@H]1C[C@H](N)[C@H](O)[C@H](C)O1 [Daunorubicin hydrochloride] | 0.136 ± 0.0082 | 0.128 ± 0.015
NC(=O)c1cc[n+](CC2=C(C(=O)[O-])N3C(=O)[C@@H](NC(=O)[C@@H](c4ccccc4)S(=O)(=O)O)[C@H]3SC2)cc1 [Cefsulodin sodium salt] | 0.981 ± 0.043 | 1.06 ± 0.048
CNNCc1ccc(C(=O)NC(C)C)cc1 [Procarbazine hydrochloride] | 0.879 ± 0.049 | 0.956 ± 0.099
CCC(=O)OCC(=O)[C@@]1(OC(=O)CC)[C@@H](C)C[C@H]2[C@@H]3CCC4=CC(=O)C=C[C@]4(C)[C@@]3(Cl)[C@@H](O)C[C@@]21C [Beclomethasone dipropionate] | 1 ± 0.081 | 0.987 ± 0.048
O=C(Oc1cccc2cccnc12)c1ccccc1 [Benzoxiquine] | 0.791 ± 0.052 | 0.738 ± 0.056
CN1C(C(=O)Nc2ccccn2)=C(O)c2ccccc2S1(=O)=O [Piroxicam] | 1.02 ± 0.032 | 1.05 ± 0.015
Clc1cc(Cl)c(OCC#CI)cc1Cl [Haloprogin] | 0.278 ± 0.01 | 0.247 ± 0.048
Cc1c(Cl)cccc1Nc1ncccc1C(=O)O [Clonixin Lysinate] | 0.938 ± 0.067 | 0.983 ± 0.046
C[C@@H]1CCC[C@H](C)N1NC(=O)c1ccc(Cl)c(S(N)(=O)=O)c1 [Clopamide] | 1.22 ± 0.11 | 0.9899 ± 0.0083
Nc1ccc(S(=O)(=O)Nc2ncccn2)cc1 [Sulfadiazine] | 1.01 ± 0.068 | 1.024 ± 0.0048
